Source: PubChem
Cruzain inh noDet: cruzain (T. cruzi) inhibition without detergent | P25779 | Potency, µM, for inactives: max response, negative = inhibition, most hits filed as inhibitors | purified cruzain, Z-FR-AMC fluorescence, no detergent | actives 2.3% (n = 200,000);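 note: plate controls were enzyme without inhibitor for no effect and buffer without enzyme for full effect; nearly all actives have a fitted effect of over 40% in size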
Target sequence (P25779 123-467 limits assumed): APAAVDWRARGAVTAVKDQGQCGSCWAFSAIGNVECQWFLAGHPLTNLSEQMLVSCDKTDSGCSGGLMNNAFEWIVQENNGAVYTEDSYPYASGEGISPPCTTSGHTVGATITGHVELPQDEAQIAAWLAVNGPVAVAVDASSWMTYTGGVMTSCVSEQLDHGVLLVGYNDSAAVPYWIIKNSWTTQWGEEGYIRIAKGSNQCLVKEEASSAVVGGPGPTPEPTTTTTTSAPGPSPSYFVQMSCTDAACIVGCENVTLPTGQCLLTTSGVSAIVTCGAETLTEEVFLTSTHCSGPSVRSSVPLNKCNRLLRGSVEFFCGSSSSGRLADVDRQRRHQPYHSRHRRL
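Purified cruzain at 1.5 nM, pre-incubated 15 min with compound at room temperature in 100 mM sodium acetate pH 5.5, 5 mM DTT, 0.00005% Triton X-100. Reaction started with 2 uM Z-FR-AMC; AMC fluorescence increase over 60 s gives rate.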
Cruzain inh Det: inhibitors of Trypanosoma cruzi cruzain with detergent; actives 0.43% (n = 200,000); Potency, µM, inactives show max response, negative = inhibition, hits mostly inhibitors; P25779; purified cruzain, Z-FR-AMC fluorescence, 0.01% Triton;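 note: plate controls were neutral wells for no effect and buffer without enzyme for full effect; nearly all actives have a fitted effect of over 40% in size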
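Enzyme 1.5 nM, Z-FR-AMC 2 uM, NaOAc 100 mM pH 5.5, DTT 5 mM, Triton X-100 0.01%; 15 min RT compound preincubation; kinetic ex360/em450, 60 s delta.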
Active calls of the source: *; ? = inconclusive. A selection: hits, their analogues and other compounds. The true share with any hit is near 2.4%. Calls come from the whole dose curve; as a rule, active = well fitted curve in the direction sought with a large enough effect; inconclusive = small, poorly fitted or top-dose-only effect, or another doubt; inactive = no such curve, though single readings can be large; an effect the other way counts as inactive or inconclusive. Potency is the fitted concentration of half-maximal effect.

SMILES	Cruzain inh noDet	Cruzain inh Det
CC(C)c1cccc2nc3c(c([Si](C)(C)C)c12)Cn1c-3cccc1=O	?	-13.1%
CCc1ccc(NC(=O)C2CCN(S(=O)(=O)c3ccc4[nH]c5c(c4c3)CCCCC5)CC2)cc1	10µM*	1.5%
Cc1ccc(C(=O)CNc2cccc(Cl)c2)cc1	-23.0%	-0.5%
COc1ccc(-c2nnc(SCC(=O)NCCc3ccc(OC)c(OC)c3)nc2-c2ccc(OC)cc2)cc1	?	-11.9%
CS(=O)(=O)N1CCN(c2ccccc2NC(=O)c2ccc(-c3ccc(Br)cc3)o2)CC1	25.1µM*	-3.2%
C=NC(C(=O)NC1C(=O)N2C1SC(C)(C)C2C(=O)O)c1ccccc1 (stereo not drawn)	?	-4.5%
COC1C=CC23c4cc5c(cc4CN(CC2O)C3C1)OCO5 (stereo not drawn)	-5.4%	0.9%
CN(C)Cc1cc(Cl)c(O)c(CN(C)C)c1	-1.3%	3.8%
Cn1cc(C2=C(c3ccc(Cl)cc3Cl)C(=O)NC2=O)c2ccccc21	12.7%	-7.0%
COc1ccc(-c2cn3cccnc3n2)cc1F	20µM*	-21.5%
COC(=O)c1c(NC(=O)COC(=O)[C@@H](NS(=O)(=O)c2cccc(Cl)c2)C(C)C)sc2c1CCC2	15.8µM*	-10.5%
CCNC(=O)[C@H](C)/C=C/C(NC(=O)OCc1ccccc1)c1ccc(C(=O)OC)cc1 (stereo partly drawn)	-0.7%	-1.3%
Cc1oc(-c2ccc(C(=O)Nc3cccc(C(F)(F)F)c3)cc2)nc1CSc1ccccc1	?	-3.5%
Cc1cc(C)n(CC(O)Cn2c3ccccc3c3ccccc32)c(=O)n1 (stereo not drawn)	?	0.7%
CCN(CC)S(=O)(=O)c1ccc(Cl)c(NC(=O)c2cc(Cl)ccc2Cl)c1	-17.8%	-5.2%
CCc1ccc(-c2nc(CN3CCCC(C(=O)N4CCN(c5cc(Cl)ccc5C)CC4)C3)c(C)o2)cc1 (stereo not drawn)	18.4%	-1.4%
O=C(CSc1nc(Cc2ccccc2)nc2ccccc12)Nc1nc2c(s1)CCCC2	25.1µM*	-8.8%
Cc1cc(C(=O)CN2C(=O)NC(C)(c3cccc(Br)c3)C2=O)c(C)n1Cc1ccco1 (stereo not drawn)	31.6µM*	-1.0%
O=S(=O)(Nc1nc2ccccc2nc1Nc1ccc(N2CCOCC2)cc1)c1cc(Cl)ccc1Cl	20µM*	-9.0%
Cc1ccc(S(=O)(=O)NCC(c2ccc(N(C)C)cc2)N2CCc3ccccc32)cc1 (stereo not drawn)	-4.1%	-3.6%
N#Cc1c(Cl)nc(Cl)c2c1CCN(Cc1ccccc1)C2	-21.8%	-9.1%
Cc1c(O)c(CN2CCCCC2)cc2c3c(c(=O)oc12)CCC3	?	-28.8%
Cc1nc(NC(=O)c2ccco2)sc1-c1csc(Nc2ccc(Cl)cc2Cl)n1	12.6µM*	-3.1%
COc1ccc(OC)c(NC(=O)COC(=O)CNC(=O)c2ccc(OC)c(OC)c2)c1	1.8%	-1.3%
C/C(=N\NC(=O)c1ccc([N+](=O)[O-])c(C)c1)c1ccccc1Cl	14.8%	-2.5%
SMILES	Cruzain inh noDet	Cruzain inh Det
N#Cc1c(NC(=O)CN2CCOCC2)oc(-c2ccccc2)c1-c1ccccc1	?	-6.7%
O=C1C2C3C=CC(C4CC34)C2C(=O)N1/N=C/c1ccc(-c2cccc([N+](=O)[O-])c2)o1 (stereo not drawn)	25.1µM*	-8.1%
CCOc1ccc(C(=O)NCC2OCCc3ccccc32)cc1 (stereo not drawn)	1.6%	-2.2%
Cc1ccc(C(=O)c2sc(Nc3ccccc3F)c(S(=O)(=O)c3ccccc3)c2N)c(C)c1	6.31µM*	-2.6%
COc1cccc(-c2ccc(C#N)c(SCC(=O)NCCc3cccc(Cl)c3)n2)c1	31.6µM*	-4.0%
Cc1cc(NC(=O)CCSc2nc(-c3ccco3)cc(C(F)(F)F)n2)no1	7.7%	4.1%
CCC(CC)C(=O)Nc1nnc(SCc2cc(=O)n3cccc(C)c3n2)s1	-5.7%	-3.9%
Cc1cc(Nc2cccc(C(F)(F)F)c2)n2nc(C)nc2n1	-4.1%	-0.9%
Cc1[nH]c2ccccc2c1C(=O)CSc1nc2cc(S(=O)(=O)N3CCCCC3)ccc2o1	25.1µM*	0.7%
Cc1ccc(NC(=O)c2ccc(=O)n(Cc3ccccc3C)c2)c(C)c1	-6.7%	-3.0%
O=C(CC(c1ccccc1)c1cc(Br)ccc1O)NCC1(c2ccccc2)CCCC1 (stereo not drawn)	-20.1%	-1.2%
COc1cccc(CNC(=O)Cn2c(C)c3cnn(-c4ccccc4)c(=O)c3c2C)c1	2.7%	-1.5%
CN1C(=O)/C(=C2\SC(=S)N(CC3CCCO3)C2=O)c2ccccc21 (stereo not drawn)	0.4%	0.3%
CCOP(=O)(OCC)C(C#N)=C1SCN(c2ccc(Cl)cc2)CS1	12.6µM*	-8.6%
CCOc1ccc(-c2nn(-c3ccccc3)cc2/C=C2\SC(=S)N(Cc3ccco3)C2=O)cc1	10µM*	-5.7%
Cc1ccc(S(=O)(=O)c2c(COC(=O)c3ccccc3Cl)c(-c3ccccc3)nn2C)cc1	20µM*	3.1%
